Measurements taken from PubChem BioAssay (NCI).
The panel holds about 79,000 compounds, 15% with a hit somewhere; the sample as a whole holds those more often. Unmarked numbers belong to inactive results. Activity calls are given as the source filed them. Rule as the data show it: active = growth inhibition above about 70%; inactive = the rest. Where a SMILES comes first, the peptide text is derived from it. [ ]: non-standard residue; d: D form. The star is where a group is joined. ξ: configuration not given here. Tos = Cc1ccc(S(=O)(=O)*)cc1; ξY = NC(Cc1ccc(O)cc1)C(=O)O

Experiments:
[1] = NCI Yeast Anticancer Drug Screen. Data for the rad50 strain (AID 155);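 also: 0% = growth of vehicle-only cultures of the same strain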; conditions: S. cerevisiae rad50 strain growth inhibition; at 50.0 µM; active compounds read high
Summary of the method: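 Relative growth inhibition (compound vs vehicle) was measured in yeast with a defined repair-gene alteration.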

[2] = NCI Yeast Anticancer Drug Screen. Data for the mec2-1 strain (AID 157); conditions: S. cerevisiae mec2-1 strain, at 50.0 µM, active compounds read high
Summary of the method: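 Yeast mec2-1 mutant treated with compound. Readout: growth inhibition vs vehicle controls.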

[3] = NCI Yeast Anticancer Drug Screen. Data for the sgs1 mgt1 strain (AID 161);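 also: 0% = growth of cultures given vehicle only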; conditions: S. cerevisiae sgs1 mgt1 strain, at 50.0 µM, active compounds read high
Summary of the method: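 Inhibition of yeast growth, normalised to vehicle-treated controls, is reported for a strain bearing genetic alterations in DNA damage repair.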

[4] = NCI Yeast Anticancer Drug Screen. Data for the cln2 rad14 strain (AID 165);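 also: 0% = growth equal to vehicle treated cultures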; conditions: S. cerevisiae cln2 rad14 strain, at 50.0 µM, active compounds read high
Summary of the method: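 cln2 rad14 yeast strain; compound exposure; growth inhibition read vs vehicle controls.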

[5] = NCI Yeast Anticancer Drug Screen. Data for the bub3 strain (AID 167); conditions: S. cerevisiae bub3 mutant strain, at 50.0 µM, active compounds read high
Summary of the method: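 Screening used yeast with an engineered genetic alteration affecting cell cycle control. Compound-exposed cultures were compared with vehicle cultures, and reduced growth was taken as inhibition.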

[6] = NCI Yeast Anticancer Drug Screen. Data for the mlh1 rad18 strain (AID 175); conditions: S. cerevisiae mlh1 rad18 strain growth inhibition; at 50.0 µM; active compounds read high
Summary of the method: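 Yeast w/ defined DNA-repair lesions; compound exposure; growth vs vehicle controls → % inhibition.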

Structure (SMILES)	growth inhibition [1]	growth inhibition [2]	growth inhibition [3]	growth inhibition [4]	growth inhibition [5]	growth inhibition [6]
COc1cc(/C=C2\Cc3ccccc3C2=O)cc(OC)c1OC	-13%	-14.8%	-15.8%	18.3%	-14.1%	-13.1%
C/C(=N/NC(N)=S)c1cn[nH]c1C	-64.3%	-19.9%	-16.1%	-55.4%	4.5%	-1.6%
Nc1[nH]c(=O)nc2c1cnn2Cc1ccccc1	-0.75%	-10.1%	-14.2%	-12.2%	-2.7%	-3.8%
CCC(=N\NC(N)=S)/C(C)=N/O	-2.35%	6.3%	19.4%	15.2%	14.3%	16.3%
COc1ccc2c(c1)CC[C@@H]1[C@@H]2CC[C@@]2(C)[C@H]1C[C@@](C)(O)[C@H]2O	-5.65%	3.05%	-2.45%	-59.9%	10.8%	-11.7%
COC(=O)C[CH2][Ge]([CH3])([CH3])[S]c1ccccc1	52.9%	27.1%	34.1%	4.3%	15.4%	18.1%
N=c1c2ncn(C3OC(COP(=O)(O)O)C(O)C3O)c2ncn1O (stereo unspecified)	12.7%	0%	-6.6%	-18%	-9.6%	1.15%
CN(C)C(CO)(CO)CO	15.3%	-7.5%	3%	-0.75%	3.3%	2.3%
Cc1sc2ncnc(Cl)c2c1C	1.95%	13.2%	-1.4%	-23%	4.45%	4.05%
Cc1ccc2cc(N(C)C)ccc2[n+]1C	29.9%	24.1%	39.9%	34.4%	22.2%	30.8%
C/C(=N\NC(=O)C1CCCO1)c1cccc2ccccc12 (stereo unspecified)	3.1%	11.5%	5.55%	17%	3.9%	3.55%
CCC(CC(C)C)C(=O)OCCBr (stereo unspecified)	17.9%	15.2%	20.6%	-12.8%	45.5%	14.4%
N#C/C(=C\c1ccccc1[N+](=O)[O-])C(=O)O	36.5%	0.45%	23.2%	16.9%	-19%	3.7%
O=C1C=C(NCC(c2ccccc2)c2ccccc2)C(=O)c2ncccc21	33.2%	24.8%	43%	34.9%	40.9%	77.8% (active)
COC(=O)C(Cc1ccc(O)cc1)NC(=O)CNS(=O)(=O)c1ccc(C)cc1 (stereo not drawn) (Tos-Gly-[ξY]-OMe)	35.8%	-4.1%	19.9%	10.9%	-1.2%	8.4%
CSc1nc(=S)c2[nH]c(Cl)nc2[nH]1	-1.8%	0.4%	-6.9%	-15.2%	16.4%	0.25%
CO/C(N)=C(\C#N)N=Cc1cccs1	3.95%	4.6%	11.4%	5.1%	-8.4%	9.9%
C/C(=N\N)c1ccc(Cl)cc1O	7.45%	-34.2%	7.2%	4.25%	3.5%	16%
O=C(NC1(C(=O)O)CCCC1)c1ccccc1	-34.5%	-27.2%	-12.7%	-31.7%	-4.35%	0.7%
CCC[N+]1([O-])CCOCC1	-8.2%	-1.8%	-5.55%	26.4%	14.3%	-18.1%
CC1(C)N=C(c2ccccc2)SC1(C)C	-13.6%	-12.2%	-21.8%	-49.4%	1.65%	-36.5%

Structure (SMILES)	growth inhibition [1]	growth inhibition [2]	growth inhibition [3]	growth inhibition [4]	growth inhibition [5]	growth inhibition [6]
CCC(C)SC1=NC(N)=NC2=NC=NC21 (stereo unspecified)	-11.6%	-2.85%	-9.3%	-21.8%	6.05%	4.25%
COC(=O)C1(C2CCc3cc(OC)ccc3C2=O)NC(=S)NC(=O)C1C#N (stereo unspecified)	-2.8%	-4.45%	-18.2%	-4.05%	-21.1%	-6.65%
COc1ccc(CC(=O)OCCCl)cc1OC	-17%	-22.4%	3%	-26.4%	44.1%	-20.7%
Cc1cc([N+](=O)[O-])ccc1N=NC(=O)NNc1ccc([N+](=O)[O-])cc1C	-0.45%	5.1%	8.35%	-33.1%	4.15%	23.2%
C(=N/NC(=N/N=C/c1ccccc1)N/N=C/c1ccccc1)/c1ccccc1	28.8%	23.1%	46.6%	28.3%	5.65%	24.1%
CC1=CC(C)(C)Nc2ccccc2N1	-7.1%	-4.85%	-8.8%	14.2%	-3%	1.45%
O=C(OCC1OC(C2N(c3ccccc3)CCN2c2ccccc2)C(OC(=O)c2ccccc2)C1OC(=O)c1ccccc1)c1ccccc1 (stereo unspecified)	0.85%	6.5%	-26.4%	-7.45%	-11.9%	9.7%
O=C(O)C1C2OC3C(OC(=O)C31)C2Cl (stereo unspecified)	-4.5%	6%	9.85%	-14.3%	-6.5%	-12.3%
CCCCCCCCCCCCCCCCS(=O)(=O)N/N=c1\cc(-c2ccccc2Cl)c2ccccc2n1C	-0.15%	-16.9%	1.95%	6.45%	-11.1%	3.35%
CC(C)=CC(=O)OC1C2C(C)=CC(O)C(O)C2(C)C2C3(O)OCC24C(CC(=O)OC14)C(C)C3O (stereo unspecified)	56.5%	38.1%	23.4%	48.4%	53.5%	86.8% (active)
CC1CCC(CCBr)CC1 (stereo unspecified)	5.8%	-9.9%	5.15%	-3.15%	0.9%	2.25%
O=C(OCc1ccccc1)N(Cc1ccccc1)S(=O)(=O)c1ccccc1	26.1%	34.8%	14.9%	5.5%	13.6%	0.4%
Cc1ccc(S(=O)(=O)OCC2C(COS(=O)(=O)c3ccc(C)cc3)C3C4C5C2C2C3C4C52)cc1 (stereo unspecified)	-15.9%	-0.3%	9.75%	13.8%	-5.5%	-21.5%
O=C(O)CCC(C(=O)O)N(Cc1ccccc1)Cc1ccccc1 (stereo unspecified)	11.4%	-0.4%	-1.45%	1%	7.75%	5.9%
Oc1ccccc1C1SCSCS1	14.8%	12.9%	14.1%	-3.3%	-10.4%	5.85%
CCOC(=O)CC/C(=C\NC(=O)c1ccccc1)NC(=O)c1ccccc1	-9%	-26.4%	-21.6%	16.2%	-9.55%	1.9%
CS(=O)(=O)CCCCCCCCCCC(=O)O	-5.4%	13.6%	3.4%	3.95%	10.4%	15.4%
C/C(=N/NC(=O)C1CCCO1)c1ccc(C)cc1 (stereo unspecified)	0.95%	-6.5%	-4.75%	-92%	-6.5%	-28.9%
CCc1[nH]nc(-c2n[nH]c(CC)c2C)c1C	-66.8%	-24.9%	-20.1%	-26.4%	-13.7%	-9.3%
CC(=O)OCC1OC(OC(C)=O)C(Nc2ncnc3nc[nH]c23)C(OC(C)=O)C1OC(C)=O (stereo unspecified)	28.1%	23.9%	49.9%	11.6%	16.5%	37.8%
